LASV entry inh = blocks Lassa virus binding to or entry into cells; AID 540256; Lassa virus pseudotype entry inhibition, cell reporter; Potency, µM (titrated, usually from 37.9 µM), hits mostly inhibitors; 300,000 tested, 1.2% active; calls by dose curve; tested in HEK293 cells; further: nearly all actives have a fitted effect of over 50% in size
FMDV antiviral = foot and mouth disease virus antiviral activity | 410,000 tested, 1.2% active | FMDV antiviral cell-based qHTS | Potency, µM (series often up to 57.9 µM), most hits filed as inhibitors; calls by dose curve; tested in HEK293T cells; further: read-out not given here; nearly all actives have a fitted effect of over 45% in size
HCV inh = inhibitors of hepatitis C virus infection | 340,000 tested, 3.4% active | Huh7.5.1 HCVcc-Cre infection, luciferase reporter, 44 h | Potency, µM (series often up to 41.8 µM), most hits filed as inhibitors
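Seed cells (1,000/well) for 4 h; treat with compound and infect with HCVcc-Cre, moi about 0.5. Incubate 44 h, then detect luciferase activity.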
MARV entry inh = blocks Marburg virus binding to or entry into cells; Marburg virus pseudotyped entry inhibition, cell reporter; Potency, µM (series often up to 37.8 µM), actives largely listed as inhibitors; 300,000 tested, 1.8% active; AID 540276; calls by dose curve; tested in HEK293 cells
RE007 growth inh = less growth of the S. pombe RE007 Vpr strain | S. pombe RE007 Vpr strain, BacTiter-Glo ATP luminescence, 24 h | 360,000 tested, 0.21% active | Potency, µM (top dose mostly 92.2 µM), actives largely listed as inhibitors; active means well fitted falling curve with a large enough effect; inconclusive means small, poorly fitted or top-dose-only effect; inactive means no such curve, though single readings can be large or run the other way; further: nearly all actives have a fitted effect of over 50% in size
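Fission yeast strain RE007, carrying one chromosomally integrated HIV-1 vpr copy, was seeded at OD 0.01 in PMG+AL medium with 23 nL pinned compound. After 24 h at 30 °C and 99% humidity, viability was read by BacTiter-Glo luminescence.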
Sm TGR block = blocks Schistosoma mansoni thioredoxin glutathione reductase. Q962Y6. purified TGR, DTNB reduction, TNB absorbance 405 nm. Potency, µM (series often up to 114 µM), hits mostly inhibitors. 360,000 tested, 3% active. AID 485364; further: nearly all actives have a fitted effect of over 60% in size
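First, TGR (20 nM dispensed) and NADPH were mixed with compound. Second, a 15 min room-temperature incubation followed. Third, further NADPH and then DTNB were added to start the reaction. Finally, TNB absorbance was monitored kinetically.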
Large screens that a line does not name were inactive; ! = not active in a repeat. Most compounds without a hit are left out; they make up all but 7.2% or so of the library. Unless noted, the call rests on the fitted dose curve; in most records, active means well fitted curve in the direction sought with a large enough effect; inconclusive means small, poorly fitted or top-dose-only effect, or another doubt; inactive means no such curve, though single readings can be large; an effect the other way counts as inactive or inconclusive.

CCN(CCCC(=O)c1ccc(F)cc1)CCc1ccccc1	LASV entry inh inconclusive, MARV entry inh 3.5µM
COc1cccc(CNC(=O)Cn2c(=O)oc3cc(S(=O)(=O)N4CCCCCC4)ccc32)c1	none (no result: HCV inh, MARV entry inh, RE007 growth inh)
C=CCOC(=O)N[C@H](C(C(=O)OC)=C(C)NCc1ccccc1)c1cccc(C(F)(F)F)c1	LASV entry inh inconclusive (no result: FMDV antiviral, HCV inh, RE007 growth inh, Sm TGR block)
CCCn1c(C)cc(C(=O)COC(=O)c2ccc[nH]c2=O)c1C	LASV entry inh inconclusive, FMDV antiviral inconclusive, MARV entry inh inconclusive
Cc1cccc(N2CCN(C(=O)c3ccc4c(c3)N(Cc3cccc(Cl)c3)C(=O)c3ccccc3S4=O)CC2C)c1 (configuration not stated)	LASV entry inh inconclusive (no result: HCV inh, MARV entry inh, RE007 growth inh)
C=C1C(=O)O[C@@H]2[C@H]3O[C@]3(C)CC/C=C(\C)CC[C@@H]12	FMDV antiviral 31.6µM!, MARV entry inh 22.4µM (no result: LASV entry inh, Sm TGR block)
O=C1CC(c2ccco2)c2ccc3ccccc3c2N1 (configuration not stated)	LASV entry inh inconclusive, HCV inh inconclusive, Sm TGR block 45µM
COCCNC(=S)Nc1ccc([N+](=O)[O-])cc1C	Sm TGR block inconclusive
Cc1cccc(N2C(N)=C(C#N)C(C#N)(C#N)C2c2ccccc2)c1 (configuration not stated)	LASV entry inh inconclusive, FMDV antiviral 40µM
[O-]/C(=C(\C(=S)Nc1ccc(SC(F)F)cc1)[n+]1ccccc1)c1ccc(Cl)cc1Cl	LASV entry inh inconclusive, HCV inh 13µM, MARV entry inh inconclusive
Cc1cc(SCC(=O)N/N=C/c2ccccc2C(=O)O)c(C)cc1Br	none
O=[N+]([O-])c1cccc(S(=O)(=O)c2ccc(N3CCCCC3)c([N+](=O)[O-])c2)c1	FMDV antiviral inconclusive, HCV inh 8.91µM
Cc1c(C(=O)NCCc2cccnc2)cnn1-c1nccc(-c2ccccc2F)n1	none (no result: LASV entry inh, HCV inh, MARV entry inh, RE007 growth inh, Sm TGR block)
Cc1ccc(CC(=O)N(Cc2nc(-c3ccc(C)cc3)no2)C(C)C)cc1	none (no result: HCV inh, RE007 growth inh)
COc1ccc(-c2nc(CSc3nnc(C)n4c3cc3occc34)c(C)o2)cc1OC	LASV entry inh inconclusive (no result: HCV inh, MARV entry inh, RE007 growth inh)
CCCOC1(NC(=O)c2ccccc2)C(C)=CC(=O)C=C1C	Sm TGR block 22µM
Nc1c(NCCN2CCCCC2)c2ccccc2oc1=O	Sm TGR block 28.2µM
COc1cc(/C=C/C(=O)C2C(=O)C=C(C)OC2=O)cc(OC)c1O (configuration not stated)	FMDV antiviral 17.8µM, HCV inh inconclusive
O=C(CSCc1ccco1)Nc1cc(C(F)(F)F)ccc1N1CCOCC1	Sm TGR block 22.4µM (no result: FMDV antiviral)
COc1ccc(-c2nn3ncccc3c2-c2ccnc(Nc3ccc4c(c3)OCCO4)n2)cc1	LASV entry inh 16µM (no result: FMDV antiviral, HCV inh, MARV entry inh, RE007 growth inh, Sm TGR block)
Cc1ccc2c(c1)COc1c3ccc(C(=O)O)cc3nn1-2	FMDV antiviral 10µM (no result: LASV entry inh, MARV entry inh)
CCCCNC(=O)C1CCC(CNc2nc(=S)[nH]c3ccccc23)CC1 (configuration not stated)	none
CC(C)c1ccc(Nc2cc(C(=O)NC3CCCCC3)c3ccccc3n2)cc1	none (no result: HCV inh, RE007 growth inh)
C1CCC(N=C(NC23CC4CC(CC(C4)C2)C3)N2CCOCC2)CC1	MARV entry inh 10µM (no result: HCV inh, RE007 growth inh, Sm TGR block)
Cc1cc(C(=O)COC(=O)c2n[nH]c3ccccc23)c(C)n1C	LASV entry inh inconclusive, MARV entry inh inconclusive
O=C(NC(=S)NCCN1CCOCC1)c1ccc(F)cc1	MARV entry inh inconclusive
COc1ccc(C(=O)N2CCC3(CCN(C)CC3)CC2)cc1	none (no result: LASV entry inh, HCV inh, MARV entry inh, RE007 growth inh, Sm TGR block)
COc1ccc(Cl)cc1NC(=O)NC1CCCCC1	HCV inh inconclusive
CC1(C)N=C(c2ccc(F)cc2)C(=O)N1CC(=O)Nc1ccccc1Cl	none (no result: HCV inh, RE007 growth inh)
COc1cccc(CSc2nc3ccncc3n2CC(=O)Nc2ccc(OC)c(OC)c2OC)c1	LASV entry inh inconclusive (no result: HCV inh, RE007 growth inh)
CN(CCO)C(=O)c1cn(C2CCCN(Cc3cccc4ccccc34)C2)nn1 (configuration not stated)	none (no result: LASV entry inh, HCV inh, MARV entry inh, RE007 growth inh, Sm TGR block)
COCC(C)N1CCC(n2nccc2NC(=O)c2ccccc2Cl)CC1 (configuration not stated)	none (no result: Sm TGR block)
COc1ccc(-c2cc(-c3c(O)c(OC)c4occc4c3OC)[nH]n2)cc1	HCV inh 32µM, MARV entry inh inconclusive
COc1ccc(CNC(=O)CN(c2ccc(C(C)C)cc2)S(=O)(=O)c2c(C)nn(C)c2C)cc1	LASV entry inh inconclusive (no result: HCV inh, RE007 growth inh)
Cc1ccc(NC(=O)C(Cc2ccccc2)NS(=O)(=O)c2ccc3c(c2)oc(=O)n3C)c(Cl)c1 (configuration not stated)	none (no result: HCV inh, RE007 growth inh)
O=c1c2cccnc2[nH]c(=S)n1CCCN1CCN(c2ccc(F)cc2)CC1	LASV entry inh 5.8µM, MARV entry inh 4.6µM
Cc1cccc(C(=O)OCc2cc(=O)n3nc(C4CC4)sc3n2)c1	none (no result: HCV inh, MARV entry inh, RE007 growth inh)
CCN(CC)CCCCN1c2ccccc2Oc2ccc(Cl)cc21	none (no result: LASV entry inh, HCV inh, MARV entry inh, RE007 growth inh, Sm TGR block)
COc1ccc(CNCCC(c2ccccc2)c2ccc3c(c2)OCO3)cc1 (configuration not stated)	LASV entry inh inconclusive, HCV inh 10µM, MARV entry inh inconclusive
CC(C)(C)C1CCc2nc(NC(=O)c3cccc(Cl)c3)sc2C1 (configuration not stated)	FMDV antiviral 2µM, MARV entry inh inconclusive (no result: HCV inh, RE007 growth inh)
CCNc1oc(-c2ccccc2F)nc1S(=O)(=O)c1ccccc1	Sm TGR block 40µM
COc1ccc(-c2csc3nc(-c4ccc(Cl)cc4)oc(=O)c23)cc1	none (no result: HCV inh, RE007 growth inh)
Cc1cccc(CN2C(=O)N/C(=C/c3ccc(C)s3)C2=O)c1	LASV entry inh 3.2µM, HCV inh inconclusive, MARV entry inh inconclusive
COc1ccc(NC(=O)CCNS(=O)(=O)c2ccc(Cl)c([N+](=O)[O-])c2)cc1S(N)(=O)=O	LASV entry inh inconclusive, Sm TGR block 35µM
Cc1ccc2nc(CNC(=O)c3cc(NC(=O)c4ccccc4)cc4ncn(C5CCCC5)c34)cn2c1	none (no result: LASV entry inh, HCV inh, MARV entry inh, RE007 growth inh, Sm TGR block)
CC(C)CC(c1nnnn1Cc1ccco1)N1CCN(c2cccc(Cl)c2)CC1 (configuration not stated)	LASV entry inh inconclusive, FMDV antiviral inconclusive, MARV entry inh 8.9µM
Cc1cccc(C)c1NC(=O)CCCN1C(=O)CCn2nc(-c3cn(C)c4ccccc34)cc21	none (no result: HCV inh, MARV entry inh, RE007 growth inh)
CC1=NN(c2ccccc2)C(=O)/C1=C/c1c(O)[nH]c(=O)[nH]c1=O	MARV entry inh inconclusive
CN1C(=O)CC(c2ccco2)Sc2ccccc21 (configuration not stated)	Sm TGR block 40µM
CCN1CCN(C(=O)Cn2ncc3c4ccccc4n(Cc4ccccc4)c3c2=O)CC1	none (no result: HCV inh, RE007 growth inh)
CC1(C)CC(=O)C2=C(C1)OC(N)=C(C#N)C2c1ccc[nH]1 (configuration not stated)	Sm TGR block 17.8µM
CCc1ccc(CN2CCN(Cc3ccc(SC)cc3)CC2)cc1	LASV entry inh inconclusive, FMDV antiviral inconclusive, HCV inh 10µM, MARV entry inh inconclusive

High-throughput results deposited in PubChem BioAssay by National Center for Advancing Translational Sciences (NCATS).
